# Measured values published in publication PMC7862700, “An all-to-all approach to the identification of sequence-specific readers for epigenetic DNA modifications on cytosine”.
# What was measured:
# Experiment in all cases: DAPPL (digital affinity profiling via proximity ligation, sequencing); 10 mM Tris-HCl pH 7.5, 50 mM NaCl, 1 mM DTT, 4% glycerol, room temperature, 30 min; GST-TFs on glutathione beads, 16-mer random dsDNA library, 0.1% formaldehyde crosslink after washing; high values mean tight binding
# FEV = target: T1, FEV (Homo sapiens, UniProt Q99581 1-238); conditions: protein: recombinant; tags: N-terminal GST; dsDNA, one strand shown
# T1 sequence: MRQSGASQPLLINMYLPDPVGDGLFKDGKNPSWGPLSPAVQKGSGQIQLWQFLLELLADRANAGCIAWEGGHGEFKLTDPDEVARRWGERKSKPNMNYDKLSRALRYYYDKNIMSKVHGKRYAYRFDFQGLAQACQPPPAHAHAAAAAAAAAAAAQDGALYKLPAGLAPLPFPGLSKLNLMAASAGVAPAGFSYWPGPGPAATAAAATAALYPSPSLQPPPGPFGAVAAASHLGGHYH
# Procedure, shortened: (§1)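 Each value of binding signal is a hexamer's read frequency for a factor divided by the same hexamer's frequency in the tag-only sample. Barcoded, bead-captured GST fusions of human transcription factors made in yeast were pooled with that sample and incubated with 200 nmole of a random double-stranded 16-mer DNA library in Tris/NaCl/DTT/glycerol buffer at room temperature for 30 min. Washing, 0.1% formaldehyde crosslinking, proximity ligation, PCR and Illumina NextSeq500 sequencing followed.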
# ETV5 = ETV5 (Homo sapiens, UniProt P41161 1-510); conditions: protein: recombinant; tags: N-terminal GST; dsDNA, one strand shown
# ETV5, sequence (P41161 whole entry): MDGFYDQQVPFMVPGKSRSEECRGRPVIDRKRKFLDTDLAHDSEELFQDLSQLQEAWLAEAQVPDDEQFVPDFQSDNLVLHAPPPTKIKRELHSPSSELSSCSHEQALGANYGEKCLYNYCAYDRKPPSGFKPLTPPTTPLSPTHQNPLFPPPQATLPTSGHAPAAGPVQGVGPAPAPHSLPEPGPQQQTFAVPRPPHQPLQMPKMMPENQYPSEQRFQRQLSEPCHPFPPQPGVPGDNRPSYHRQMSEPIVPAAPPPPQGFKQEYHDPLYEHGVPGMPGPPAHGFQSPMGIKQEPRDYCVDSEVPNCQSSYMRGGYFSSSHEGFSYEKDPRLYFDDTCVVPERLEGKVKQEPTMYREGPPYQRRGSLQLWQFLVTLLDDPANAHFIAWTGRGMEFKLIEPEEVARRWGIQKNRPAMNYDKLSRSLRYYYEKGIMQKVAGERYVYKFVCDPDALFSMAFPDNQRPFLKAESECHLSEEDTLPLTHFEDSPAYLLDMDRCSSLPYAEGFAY
# Procedure, shortened: as §1
# HSF1 = HSF1 (Homo sapiens, UniProt Q00613 1-529); conditions: protein: recombinant; tags: N-terminal GST; chain copies: 3; dsDNA, one strand shown
# HSF1, sequence (Q00613 whole entry): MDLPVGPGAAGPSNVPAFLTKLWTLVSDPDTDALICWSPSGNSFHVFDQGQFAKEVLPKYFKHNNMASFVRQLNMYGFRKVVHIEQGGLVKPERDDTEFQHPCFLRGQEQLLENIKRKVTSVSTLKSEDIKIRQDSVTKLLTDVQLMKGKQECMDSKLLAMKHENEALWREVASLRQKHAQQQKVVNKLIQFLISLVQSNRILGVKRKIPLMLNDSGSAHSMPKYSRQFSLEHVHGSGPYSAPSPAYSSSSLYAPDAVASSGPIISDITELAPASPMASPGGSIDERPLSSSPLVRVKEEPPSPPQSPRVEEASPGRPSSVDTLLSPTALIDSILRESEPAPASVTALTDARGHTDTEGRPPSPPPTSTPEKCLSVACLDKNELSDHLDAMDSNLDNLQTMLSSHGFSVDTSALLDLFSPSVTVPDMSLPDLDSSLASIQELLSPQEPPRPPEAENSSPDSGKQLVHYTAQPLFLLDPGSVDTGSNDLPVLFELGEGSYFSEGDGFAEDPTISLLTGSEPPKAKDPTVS
# Procedure, shortened: as §1
# SPIC = target: T2, SPIC (Homo sapiens, UniProt Q8N5J4 1-248); conditions: protein: recombinant; tags: N-terminal GST; dsDNA, one strand shown
# T2 sequence: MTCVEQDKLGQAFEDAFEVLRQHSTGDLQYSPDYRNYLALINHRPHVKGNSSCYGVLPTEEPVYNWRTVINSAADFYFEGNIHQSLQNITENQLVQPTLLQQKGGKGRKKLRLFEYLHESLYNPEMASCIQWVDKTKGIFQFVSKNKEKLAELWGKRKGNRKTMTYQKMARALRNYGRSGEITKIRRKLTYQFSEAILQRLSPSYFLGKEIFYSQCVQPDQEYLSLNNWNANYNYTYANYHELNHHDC
# Procedure, shortened: as §1
# ELF4 = ELF4 (Homo sapiens, UniProt Q99607 1-663); conditions: protein: recombinant; tags: N-terminal GST; dsDNA, one strand shown
# ELF4, sequence (Q99607 whole entry): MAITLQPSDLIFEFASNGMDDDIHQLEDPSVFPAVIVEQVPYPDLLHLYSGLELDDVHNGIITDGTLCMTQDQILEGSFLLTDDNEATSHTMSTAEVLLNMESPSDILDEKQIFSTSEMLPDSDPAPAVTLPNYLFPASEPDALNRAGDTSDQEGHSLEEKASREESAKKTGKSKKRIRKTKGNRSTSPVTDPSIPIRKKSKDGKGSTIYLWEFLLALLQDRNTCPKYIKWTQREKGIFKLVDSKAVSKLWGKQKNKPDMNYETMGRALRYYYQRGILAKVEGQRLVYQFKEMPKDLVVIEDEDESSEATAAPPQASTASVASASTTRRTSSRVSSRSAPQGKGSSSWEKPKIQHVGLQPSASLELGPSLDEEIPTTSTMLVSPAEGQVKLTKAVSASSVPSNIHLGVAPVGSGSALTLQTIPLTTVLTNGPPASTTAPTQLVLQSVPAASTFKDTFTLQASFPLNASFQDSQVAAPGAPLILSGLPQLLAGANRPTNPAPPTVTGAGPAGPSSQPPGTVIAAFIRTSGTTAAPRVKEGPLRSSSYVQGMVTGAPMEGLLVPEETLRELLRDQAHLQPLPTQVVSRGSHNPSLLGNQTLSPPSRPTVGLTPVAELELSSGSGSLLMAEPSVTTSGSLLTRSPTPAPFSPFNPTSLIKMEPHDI
# Procedure, shortened: as §1
# ELK4 = target: T3, ELK4 (Homo sapiens, UniProt P28324-2 1-405); conditions: protein: recombinant; tags: N-terminal GST; dsDNA, one strand shown
# T3 sequence: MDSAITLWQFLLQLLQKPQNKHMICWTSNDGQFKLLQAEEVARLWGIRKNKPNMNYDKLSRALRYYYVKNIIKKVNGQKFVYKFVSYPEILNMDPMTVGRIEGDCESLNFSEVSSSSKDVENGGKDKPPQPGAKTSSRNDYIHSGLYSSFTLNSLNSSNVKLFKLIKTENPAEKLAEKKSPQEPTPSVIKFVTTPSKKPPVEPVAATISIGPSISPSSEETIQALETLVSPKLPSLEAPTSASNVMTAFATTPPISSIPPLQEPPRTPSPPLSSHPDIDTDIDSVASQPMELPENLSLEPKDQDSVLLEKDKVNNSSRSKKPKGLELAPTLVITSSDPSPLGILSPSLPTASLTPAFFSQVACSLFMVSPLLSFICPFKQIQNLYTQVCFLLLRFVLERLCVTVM
# Procedure, shortened: as §1
# ETV2 = target: T4, ETV2 (Homo sapiens, UniProt O00321 1-342); conditions: protein: recombinant; tags: N-terminal GST; dsDNA, one strand shown
# T4 sequence: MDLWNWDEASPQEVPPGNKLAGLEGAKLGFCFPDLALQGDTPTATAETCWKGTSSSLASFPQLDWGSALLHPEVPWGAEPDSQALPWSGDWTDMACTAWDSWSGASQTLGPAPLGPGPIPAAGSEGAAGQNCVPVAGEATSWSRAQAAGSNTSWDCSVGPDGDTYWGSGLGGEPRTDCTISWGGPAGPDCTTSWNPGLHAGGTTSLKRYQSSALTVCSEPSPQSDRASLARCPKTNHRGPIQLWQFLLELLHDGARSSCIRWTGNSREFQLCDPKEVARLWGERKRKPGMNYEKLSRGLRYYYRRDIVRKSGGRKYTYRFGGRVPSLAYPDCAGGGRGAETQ
# Procedure, shortened: as §1
# ELF3 = target: T5, ELF3 (Homo sapiens, UniProt P78545 1-371); conditions: protein: recombinant; tags: N-terminal GST; dsDNA, one strand shown
# T5 sequence: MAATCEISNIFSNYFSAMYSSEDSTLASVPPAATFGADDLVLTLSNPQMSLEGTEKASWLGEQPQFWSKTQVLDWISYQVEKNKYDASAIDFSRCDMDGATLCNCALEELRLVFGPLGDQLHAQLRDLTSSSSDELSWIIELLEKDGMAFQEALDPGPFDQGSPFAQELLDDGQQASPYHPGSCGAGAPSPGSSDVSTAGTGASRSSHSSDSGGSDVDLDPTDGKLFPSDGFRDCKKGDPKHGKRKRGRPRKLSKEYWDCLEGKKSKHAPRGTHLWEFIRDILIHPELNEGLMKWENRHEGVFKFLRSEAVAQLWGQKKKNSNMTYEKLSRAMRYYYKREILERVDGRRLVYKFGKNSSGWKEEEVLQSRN
# Procedure, shortened: as §1
# CRX = CRX (Homo sapiens, UniProt O43186 1-299); conditions: protein: recombinant; tags: N-terminal GST; dsDNA, one strand shown
# CRX, sequence (O43186 whole entry): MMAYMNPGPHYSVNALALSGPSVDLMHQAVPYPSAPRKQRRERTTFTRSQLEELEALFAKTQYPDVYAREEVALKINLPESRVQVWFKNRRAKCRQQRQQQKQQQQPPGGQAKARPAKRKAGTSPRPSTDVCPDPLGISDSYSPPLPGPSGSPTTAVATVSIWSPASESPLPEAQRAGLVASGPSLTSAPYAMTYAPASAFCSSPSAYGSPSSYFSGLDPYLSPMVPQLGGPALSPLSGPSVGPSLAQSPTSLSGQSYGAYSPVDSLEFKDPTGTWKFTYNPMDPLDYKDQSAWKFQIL
# Procedure, shortened: as §1
# ETV1 = ETV1 (Homo sapiens, UniProt P50549 1-477); conditions: protein: recombinant; tags: N-terminal GST; dsDNA, one strand shown
# ETV1, sequence (P50549 whole entry): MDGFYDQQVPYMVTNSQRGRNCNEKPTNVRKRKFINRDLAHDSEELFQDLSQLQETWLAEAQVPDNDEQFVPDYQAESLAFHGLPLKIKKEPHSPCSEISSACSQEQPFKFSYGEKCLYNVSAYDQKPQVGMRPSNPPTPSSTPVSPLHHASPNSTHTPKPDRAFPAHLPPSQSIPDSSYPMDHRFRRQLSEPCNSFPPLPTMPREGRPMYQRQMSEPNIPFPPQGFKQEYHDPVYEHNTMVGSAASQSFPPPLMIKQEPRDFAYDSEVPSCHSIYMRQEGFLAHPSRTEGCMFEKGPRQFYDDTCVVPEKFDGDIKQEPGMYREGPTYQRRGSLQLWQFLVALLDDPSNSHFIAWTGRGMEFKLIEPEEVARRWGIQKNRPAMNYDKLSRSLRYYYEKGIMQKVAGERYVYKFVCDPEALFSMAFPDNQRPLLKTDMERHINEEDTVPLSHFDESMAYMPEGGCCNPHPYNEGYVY
# Procedure, shortened: as §1
# ERF = target: T6, ERF (Homo sapiens, UniProt P50548 1-548); conditions: protein: recombinant; tags: N-terminal GST; dsDNA, one strand shown
# T6 sequence: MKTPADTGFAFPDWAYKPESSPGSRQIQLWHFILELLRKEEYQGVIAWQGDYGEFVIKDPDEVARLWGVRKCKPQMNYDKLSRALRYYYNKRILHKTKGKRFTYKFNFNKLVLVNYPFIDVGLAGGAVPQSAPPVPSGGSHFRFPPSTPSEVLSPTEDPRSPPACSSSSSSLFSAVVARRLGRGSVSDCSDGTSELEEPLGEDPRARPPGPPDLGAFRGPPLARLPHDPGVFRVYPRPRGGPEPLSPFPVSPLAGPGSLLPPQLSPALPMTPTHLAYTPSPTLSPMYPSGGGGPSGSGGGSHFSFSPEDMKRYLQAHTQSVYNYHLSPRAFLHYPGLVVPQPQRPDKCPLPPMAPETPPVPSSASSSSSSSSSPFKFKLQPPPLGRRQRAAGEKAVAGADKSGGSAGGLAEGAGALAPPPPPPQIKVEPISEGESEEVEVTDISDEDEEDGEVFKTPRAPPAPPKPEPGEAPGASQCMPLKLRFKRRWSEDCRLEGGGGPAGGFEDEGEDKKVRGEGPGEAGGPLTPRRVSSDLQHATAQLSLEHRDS
# Procedure, shortened: as §1
# ETV3L = target: T7, ETV3L (Homo sapiens, UniProt Q6ZN32 1-361); conditions: protein: recombinant; tags: N-terminal GST; dsDNA, one strand shown
# T7 sequence: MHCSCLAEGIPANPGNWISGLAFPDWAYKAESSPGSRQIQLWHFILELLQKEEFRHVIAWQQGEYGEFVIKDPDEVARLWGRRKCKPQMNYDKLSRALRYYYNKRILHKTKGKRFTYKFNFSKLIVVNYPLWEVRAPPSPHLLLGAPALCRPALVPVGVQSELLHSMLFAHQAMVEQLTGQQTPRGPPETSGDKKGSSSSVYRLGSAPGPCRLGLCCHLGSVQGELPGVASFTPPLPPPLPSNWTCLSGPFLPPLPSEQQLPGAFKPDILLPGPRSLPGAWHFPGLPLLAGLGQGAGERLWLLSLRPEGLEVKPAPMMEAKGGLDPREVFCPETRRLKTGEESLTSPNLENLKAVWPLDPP
# Procedure, shortened: as §1
# ETS2 = target: T8, ETS2 (Homo sapiens, UniProt P15036 1-469); conditions: protein: recombinant; tags: N-terminal GST; dsDNA, one strand shown
# T8 sequence: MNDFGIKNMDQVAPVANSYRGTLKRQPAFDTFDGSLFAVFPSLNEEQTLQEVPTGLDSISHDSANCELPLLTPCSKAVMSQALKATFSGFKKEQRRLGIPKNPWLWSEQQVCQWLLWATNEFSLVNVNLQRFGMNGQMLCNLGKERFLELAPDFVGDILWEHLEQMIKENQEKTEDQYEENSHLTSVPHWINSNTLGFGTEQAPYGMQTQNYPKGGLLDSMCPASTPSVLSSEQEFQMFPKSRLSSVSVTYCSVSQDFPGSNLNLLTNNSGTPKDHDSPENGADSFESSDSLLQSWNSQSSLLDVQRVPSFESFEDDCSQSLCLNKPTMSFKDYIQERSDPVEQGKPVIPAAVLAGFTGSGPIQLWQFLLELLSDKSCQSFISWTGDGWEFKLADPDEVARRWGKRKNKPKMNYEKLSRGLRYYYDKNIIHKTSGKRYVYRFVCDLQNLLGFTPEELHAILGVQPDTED
# Procedure, shortened: as §1
# SPDEF = target: T9, SPDEF (Homo sapiens, UniProt O95238 1-335); conditions: protein: recombinant; tags: N-terminal GST; dsDNA, one strand shown
# T9 sequence: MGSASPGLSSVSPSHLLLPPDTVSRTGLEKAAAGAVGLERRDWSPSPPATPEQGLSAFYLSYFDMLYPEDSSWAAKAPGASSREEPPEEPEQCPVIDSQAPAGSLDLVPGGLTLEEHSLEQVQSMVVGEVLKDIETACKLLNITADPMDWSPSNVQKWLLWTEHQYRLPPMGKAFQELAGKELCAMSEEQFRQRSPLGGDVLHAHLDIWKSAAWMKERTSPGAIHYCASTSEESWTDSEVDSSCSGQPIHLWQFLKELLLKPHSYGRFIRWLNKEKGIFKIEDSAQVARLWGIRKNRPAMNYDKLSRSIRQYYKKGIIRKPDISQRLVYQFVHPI
# Procedure, shortened: as §1
# ETV7 = target: T10, ETV7 (Homo sapiens, UniProt Q9Y603 1-341); conditions: protein: recombinant; tags: N-terminal GST; dsDNA, one strand shown
# T10 sequence: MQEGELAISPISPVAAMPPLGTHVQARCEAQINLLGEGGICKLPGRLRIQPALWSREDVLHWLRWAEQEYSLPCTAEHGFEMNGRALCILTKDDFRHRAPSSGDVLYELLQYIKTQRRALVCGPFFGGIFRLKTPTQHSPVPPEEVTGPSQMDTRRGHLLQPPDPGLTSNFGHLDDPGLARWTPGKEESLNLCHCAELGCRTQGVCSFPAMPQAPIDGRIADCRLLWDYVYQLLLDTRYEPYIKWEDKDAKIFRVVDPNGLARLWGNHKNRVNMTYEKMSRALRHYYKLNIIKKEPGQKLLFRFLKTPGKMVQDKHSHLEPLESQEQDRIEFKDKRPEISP
# Procedure, shortened: as §1
# ELF5 = target: T11, ELF5 (Homo sapiens, UniProt Q9UKW6-2 1-255); conditions: protein: recombinant; tags: N-terminal GST; dsDNA, one strand shown
# T11 sequence: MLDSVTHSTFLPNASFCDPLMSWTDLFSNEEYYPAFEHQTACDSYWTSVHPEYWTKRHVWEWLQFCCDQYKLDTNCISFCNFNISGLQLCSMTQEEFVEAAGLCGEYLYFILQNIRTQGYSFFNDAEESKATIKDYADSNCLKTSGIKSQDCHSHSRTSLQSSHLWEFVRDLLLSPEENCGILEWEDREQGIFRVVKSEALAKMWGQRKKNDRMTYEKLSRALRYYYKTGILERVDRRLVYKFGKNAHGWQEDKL
# Procedure, shortened: as §1
# ETV3 = target: T12, ETV3 (Homo sapiens, UniProt P41162-2 1-143); conditions: protein: recombinant; tags: N-terminal GST; dsDNA, one strand shown
# T12 sequence: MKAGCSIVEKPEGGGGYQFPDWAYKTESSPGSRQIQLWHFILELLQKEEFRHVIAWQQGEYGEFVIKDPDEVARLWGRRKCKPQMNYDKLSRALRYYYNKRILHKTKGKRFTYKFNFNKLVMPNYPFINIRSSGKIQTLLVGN
# Procedure, shortened: as §1
# ETV6 = ETV6 (Homo sapiens, UniProt P41212 1-452); conditions: protein: recombinant; tags: N-terminal GST; dsDNA, one strand shown
# ETV6, sequence (P41212 whole entry): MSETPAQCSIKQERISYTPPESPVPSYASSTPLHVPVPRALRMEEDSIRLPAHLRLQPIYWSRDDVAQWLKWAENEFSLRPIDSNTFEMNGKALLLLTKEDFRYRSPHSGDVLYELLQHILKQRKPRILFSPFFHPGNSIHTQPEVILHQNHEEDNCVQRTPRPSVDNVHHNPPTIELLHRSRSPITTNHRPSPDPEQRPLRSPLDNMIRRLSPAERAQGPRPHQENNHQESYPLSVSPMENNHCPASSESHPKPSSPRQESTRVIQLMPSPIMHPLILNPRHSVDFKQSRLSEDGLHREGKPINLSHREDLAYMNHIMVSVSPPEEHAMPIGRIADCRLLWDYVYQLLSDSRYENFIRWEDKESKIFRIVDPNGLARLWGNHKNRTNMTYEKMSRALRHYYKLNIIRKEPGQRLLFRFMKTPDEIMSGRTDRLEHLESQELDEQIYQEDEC
# Procedure, shortened: as §1
sequence,measurement,setting,value
TTAACT,binding signal,FEV,"1.25 fold enrichment (6-mer frequency, TF over GST control)"
same,binding signal,ETV5,"1.2 fold enrichment (6-mer frequency, TF over GST control)"
same,binding signal,HSF1,"1.79 fold enrichment (6-mer frequency, TF over GST control)"
same,binding signal,SPIC,"1.36 fold enrichment (6-mer frequency, TF over GST control)"
same,binding signal,ELF4,"1.23 fold enrichment (6-mer frequency, TF over GST control)"
same,binding signal,ELK4,"1.2 fold enrichment (6-mer frequency, TF over GST control)"
same,binding signal,ETV2,"1.17 fold enrichment (6-mer frequency, TF over GST control)"
same,binding signal,ELF3,"1.21 fold enrichment (6-mer frequency, TF over GST control)"
same,binding signal,CRX,"2.72 fold enrichment (6-mer frequency, TF over GST control)"
same,binding signal,ETV1,"1.16 fold enrichment (6-mer frequency, TF over GST control)"
same,binding signal,ERF,"1.23 fold enrichment (6-mer frequency, TF over GST control)"
same,binding signal,ETV3L,"1.19 fold enrichment (6-mer frequency, TF over GST control)"
same,binding signal,ETS2,"1.25 fold enrichment (6-mer frequency, TF over GST control)"
same,binding signal,SPDEF,"1.18 fold enrichment (6-mer frequency, TF over GST control)"
same,binding signal,ETV7,"1.16 fold enrichment (6-mer frequency, TF over GST control)"
same,binding signal,ELF5,"1.17 fold enrichment (6-mer frequency, TF over GST control)"
same,binding signal,ETV3,"1.22 fold enrichment (6-mer frequency, TF over GST control)"
same,binding signal,ETV6,"1.17 fold enrichment (6-mer frequency, TF over GST control)"
